# Assay results published in PubChem BioAssay (Tox21).
# Inconclusive results are not listed. A call without a number means that no potency is given here. Calls of active or inactive are those of the source. Calls follow the shape of the dose curve; as a rule, active = well fitted curve in the direction sought with a large enough effect in the repeat runs; inconclusive = weak or mixed curves; inactive = no such curve, though single readings can be large; an effect the other way counts as inactive or inconclusive.
# Tests used:
# [1] = Caspase-3/7 induction in CHO-K1 cells by small molecules, qHTS assay (AID 1346980); also: nearly all actives have a fitted effect of over 15% in size
# In short: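 Luminescent Caspase-Glo 3/7 read (30min, room temperature) quantified apoptosis induction. Cells were wild-type CHO-K1, treated with compound for 17hr at 37 C and 5% CO2.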
# [2] = Caspase-3/7 induction in HepG2 cells by small molecules, qHTS cell viability counter screen (AID 1346981); also: nearly all actives have a fitted effect of over 30% in size
# In short: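 Fluorescence read-out of live-cell protease activity (CellTiter-Fluor) after 1 hr with reagent. This was measured in the same wells as the caspase-3/7 luminescence, on HepG2 cells exposed to DMSO-dissolved compounds for 16 hr at 37 C.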
# [3] = target: Nuclear receptor subfamily 1 group I member 2 (Homo sapiens) (UniProt O75469); assay: Human pregnane X receptor (PXR) small molecule agonists, qHTS assay (AID 1346982); also: nearly all actives have a fitted effect of over 35% in size
# In short: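 HepG2 PXR-Luc reporter line, 5% charcoal-stripped FBS; 5 hr pre-incubation, compound (DMSO) 24 hr at 37 C/5% CO2; ONE-Glo 30 min RT; luminescence read-out.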
# [4] = target: Cytochrome P450 2C19 (Homo sapiens) (UniProt P33261); assay: Cytochrome P450 Family 2 Subfamily C Member 19 (CYP2C19) small molecule antagonists: luciferase reporter qHTS assay (AID 1671197); also: nearly all actives have a fitted effect of over 65% in size
# In short: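 First, compounds are pinned into enzyme-substrate mix and held 10 min at room temperature. Second, NADPH regeneration solution is added and plates incubate 1 h at 37C. Third, detection reagent is added and luminescence read after 20 min.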
# [5] = target: Cytochrome P450 1A2 (Homo sapiens) (UniProt P05177); assay: Cytochrome P450 Family 1 Subfamily A Member 2 (CYP1A2) small molecule antagonists: luciferase reporter qHTS assay (AID 1671199); also: nearly all actives have a fitted effect of over 50% in size
# In short: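 Luminescence readout (relative luminescence units) after luciferin detection reagent, 20 min RT. Preceded by 1 h room-temperature CYP1A2 reaction with NADPH regeneration solution following 10 min compound preincubation with enzyme and proluciferin substrate. Furafylline positive control.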
# [6] = target: Voltage-gated inwardly rectifying potassium channel KCNH2 (Homo sapiens) (UniProt Q12809); assay: Human Ether-a-go-go-Related Gene (hERG) channel small molecule antagonists: fluorescence cell-based qHTS assay (AID 1671200); also: nearly all actives have a fitted effect of over 50% in size
# In short: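 Quantitative HTS in hERG-U2OS cells: thallium entry through the channel reports activity, read as continuous 480/540 nm fluorescence over 2 min after stimulus addition.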
# [7] = target: Cytochrome P450 3A4 (Homo sapiens) (UniProt P08684); assay: Cytochrome P450 Family 3 Subfamily A Member 4 (CYP3A4) small molecule antagonists: luciferase reporter qHTS assay (AID 1671201); also: nearly all actives have a fitted effect of over 50% in size
# In short: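 Inhibition of CYP3A4 is measured as loss of light: the enzyme converts a proluciferin substrate to luciferin, detected luminescently. Reaction ran 1 h at room temperature with NADPH regeneration after a 10 min compound preincubation.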
# [8] = target: Cytochrome P450 2C9 (Homo sapiens) (UniProt P11712); assay: Cytochrome P450 Family 2 Subfamily C Member 9 (CYP2C9) small molecule antagonists: luciferase reporter qHTS assay (AID 1671198); also: nearly all actives have a fitted effect of over 50% in size
# In short: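 Enzyme-substrate mix preincubated with compound 10 min at room temperature; reaction started with NADPH regeneration solution, 1 h 37C. Luminescent luciferin product read after 20 min detection reagent.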
# Potency is read from the fitted curve at half-maximal effect.
# Sequence of Cytochrome P450 3A4 (Homo sapiens) (P08684 whole entry, looked up): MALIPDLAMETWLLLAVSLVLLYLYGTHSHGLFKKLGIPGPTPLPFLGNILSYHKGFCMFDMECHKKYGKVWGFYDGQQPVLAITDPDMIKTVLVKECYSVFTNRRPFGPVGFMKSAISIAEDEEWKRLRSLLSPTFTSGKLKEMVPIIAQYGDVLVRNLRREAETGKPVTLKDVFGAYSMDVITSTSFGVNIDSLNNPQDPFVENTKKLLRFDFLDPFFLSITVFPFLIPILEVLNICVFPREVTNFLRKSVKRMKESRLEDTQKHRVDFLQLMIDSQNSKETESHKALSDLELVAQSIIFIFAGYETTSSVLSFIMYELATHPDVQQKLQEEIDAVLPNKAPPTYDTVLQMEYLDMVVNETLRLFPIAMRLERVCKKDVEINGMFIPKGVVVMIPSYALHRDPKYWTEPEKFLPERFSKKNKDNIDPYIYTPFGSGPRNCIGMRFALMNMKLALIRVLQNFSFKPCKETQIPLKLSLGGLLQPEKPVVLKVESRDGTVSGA
# Sequence of Cytochrome P450 2C9 (Homo sapiens) (P11712 whole entry, looked up): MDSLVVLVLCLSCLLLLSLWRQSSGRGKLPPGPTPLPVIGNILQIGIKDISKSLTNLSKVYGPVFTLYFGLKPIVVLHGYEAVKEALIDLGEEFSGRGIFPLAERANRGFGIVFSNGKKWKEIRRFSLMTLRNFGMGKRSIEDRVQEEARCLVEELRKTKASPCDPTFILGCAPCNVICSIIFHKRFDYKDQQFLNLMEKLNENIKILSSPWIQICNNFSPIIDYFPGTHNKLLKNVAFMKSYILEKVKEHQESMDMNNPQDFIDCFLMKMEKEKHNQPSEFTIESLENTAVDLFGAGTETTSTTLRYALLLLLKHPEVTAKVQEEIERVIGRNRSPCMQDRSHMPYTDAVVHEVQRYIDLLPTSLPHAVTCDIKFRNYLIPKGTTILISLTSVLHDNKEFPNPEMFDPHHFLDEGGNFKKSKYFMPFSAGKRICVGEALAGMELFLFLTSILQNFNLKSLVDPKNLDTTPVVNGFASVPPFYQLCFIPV
# Sequence of Voltage-gated inwardly rectifying potassium channel KCNH2 (Homo sapiens) (Q12809 whole entry, looked up): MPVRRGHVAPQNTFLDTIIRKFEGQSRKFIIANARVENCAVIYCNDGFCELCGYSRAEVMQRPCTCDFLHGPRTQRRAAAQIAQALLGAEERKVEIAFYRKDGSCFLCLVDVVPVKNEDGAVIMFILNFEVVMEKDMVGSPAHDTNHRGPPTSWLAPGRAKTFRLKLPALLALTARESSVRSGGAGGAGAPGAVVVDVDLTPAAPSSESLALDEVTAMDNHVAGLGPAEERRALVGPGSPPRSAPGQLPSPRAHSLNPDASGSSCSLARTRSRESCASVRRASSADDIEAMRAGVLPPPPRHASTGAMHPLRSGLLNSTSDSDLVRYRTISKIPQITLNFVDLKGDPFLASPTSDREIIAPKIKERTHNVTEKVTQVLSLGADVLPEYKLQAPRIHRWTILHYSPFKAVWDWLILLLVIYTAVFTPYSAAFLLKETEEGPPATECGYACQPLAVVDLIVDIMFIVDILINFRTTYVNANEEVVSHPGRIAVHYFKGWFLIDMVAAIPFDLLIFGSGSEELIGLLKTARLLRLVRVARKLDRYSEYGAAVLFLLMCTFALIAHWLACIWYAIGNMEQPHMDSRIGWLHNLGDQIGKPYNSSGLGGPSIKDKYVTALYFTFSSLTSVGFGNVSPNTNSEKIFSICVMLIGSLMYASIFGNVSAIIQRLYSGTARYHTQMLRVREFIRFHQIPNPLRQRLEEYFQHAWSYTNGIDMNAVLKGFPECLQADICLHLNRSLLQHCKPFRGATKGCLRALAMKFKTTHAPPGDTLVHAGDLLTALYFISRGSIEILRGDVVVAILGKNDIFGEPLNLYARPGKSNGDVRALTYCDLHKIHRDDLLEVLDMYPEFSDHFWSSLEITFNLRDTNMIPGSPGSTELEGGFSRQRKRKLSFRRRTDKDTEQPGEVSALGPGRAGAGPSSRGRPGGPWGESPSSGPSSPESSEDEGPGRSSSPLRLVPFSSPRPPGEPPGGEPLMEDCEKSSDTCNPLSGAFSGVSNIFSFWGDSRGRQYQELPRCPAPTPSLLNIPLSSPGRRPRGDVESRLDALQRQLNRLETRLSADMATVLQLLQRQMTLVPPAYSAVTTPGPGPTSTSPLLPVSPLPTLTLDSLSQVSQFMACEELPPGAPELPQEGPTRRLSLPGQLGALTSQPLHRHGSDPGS
# Sequence of Cytochrome P450 1A2 (Homo sapiens) (P05177 whole entry, looked up): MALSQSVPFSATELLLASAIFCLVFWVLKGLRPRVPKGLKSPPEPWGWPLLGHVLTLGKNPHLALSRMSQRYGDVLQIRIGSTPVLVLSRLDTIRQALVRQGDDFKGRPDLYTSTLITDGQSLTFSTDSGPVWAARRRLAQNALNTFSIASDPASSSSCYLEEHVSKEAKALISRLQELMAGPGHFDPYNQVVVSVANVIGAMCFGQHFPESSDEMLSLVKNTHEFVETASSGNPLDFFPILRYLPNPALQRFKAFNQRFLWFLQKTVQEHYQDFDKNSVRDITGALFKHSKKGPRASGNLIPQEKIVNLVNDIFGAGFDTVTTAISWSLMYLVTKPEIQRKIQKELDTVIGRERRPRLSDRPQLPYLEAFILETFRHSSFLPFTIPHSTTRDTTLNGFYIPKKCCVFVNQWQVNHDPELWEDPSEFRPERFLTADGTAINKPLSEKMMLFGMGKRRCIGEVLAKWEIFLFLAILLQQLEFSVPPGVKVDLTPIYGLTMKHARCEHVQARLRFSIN
# Sequence of Nuclear receptor subfamily 1 group I member 2 (Homo sapiens) (O75469 whole entry, looked up): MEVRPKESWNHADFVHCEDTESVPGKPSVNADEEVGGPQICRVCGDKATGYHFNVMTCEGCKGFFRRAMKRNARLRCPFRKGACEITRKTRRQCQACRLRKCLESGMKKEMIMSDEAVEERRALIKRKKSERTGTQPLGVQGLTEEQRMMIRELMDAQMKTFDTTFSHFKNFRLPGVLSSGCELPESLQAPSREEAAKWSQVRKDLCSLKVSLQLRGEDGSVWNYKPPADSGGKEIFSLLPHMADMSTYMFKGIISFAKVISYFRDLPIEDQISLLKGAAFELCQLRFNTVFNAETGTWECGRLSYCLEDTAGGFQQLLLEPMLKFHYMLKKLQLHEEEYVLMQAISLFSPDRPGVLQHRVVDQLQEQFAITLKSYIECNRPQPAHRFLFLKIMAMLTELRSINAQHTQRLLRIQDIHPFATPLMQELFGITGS
# Sequence of Cytochrome P450 2C19 (Homo sapiens) (P33261 whole entry, looked up): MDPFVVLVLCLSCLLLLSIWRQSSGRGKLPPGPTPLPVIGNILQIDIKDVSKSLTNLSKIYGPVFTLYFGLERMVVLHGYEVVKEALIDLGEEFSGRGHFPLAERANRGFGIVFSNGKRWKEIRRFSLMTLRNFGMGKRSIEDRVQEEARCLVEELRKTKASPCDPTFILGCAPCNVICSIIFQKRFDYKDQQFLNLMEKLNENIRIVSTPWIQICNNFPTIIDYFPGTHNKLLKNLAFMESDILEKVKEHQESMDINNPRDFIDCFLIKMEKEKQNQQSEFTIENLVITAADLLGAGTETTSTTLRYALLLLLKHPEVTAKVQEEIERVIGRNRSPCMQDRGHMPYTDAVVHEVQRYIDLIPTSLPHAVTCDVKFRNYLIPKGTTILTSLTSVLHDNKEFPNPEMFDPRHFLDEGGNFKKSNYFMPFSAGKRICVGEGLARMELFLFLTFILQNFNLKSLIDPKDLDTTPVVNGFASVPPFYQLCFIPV
Structure (SMILES),Potency [1],Potency [2],Potency [3],Potency [4],Potency [5],Potency [6],Potency [7],Potency [8]
CCc1cccc(C)c1N(C(=O)C(=O)O)C(C)COC (stereo not drawn),inactive,inactive,inactive,inactive,inactive,inactive,inactive,–
NC(=O)C1CO1 (stereo not drawn),inactive,inactive,inactive,inactive,inactive,inactive,inactive,inactive
C=CC(C)(C)O,inactive,inactive,inactive,inactive,inactive,inactive,inactive,inactive
Oc1ccc(C2(c3ccc(O)c(C4CCCCC4)c3)CCCCC2)cc1C1CCCCC1,13.7 µM (active),30.6 µM (active),8.63 µM (active),8.94 µM (active),inactive,inactive,14.2 µM (active),2.52 µM (active)
O=c1[nH]cccc1O,inactive,inactive,inactive,inactive,inactive,inactive,inactive,–
Cn1ccnc1,inactive,inactive,inactive,inactive,inactive,inactive,inactive,inactive
COc1c(Br)cc(Br)c(C)c1Br,inactive,inactive,inactive,89.4 µM (active),3.56 µM (active),inactive,inactive,inactive
C=C(C)CCO,inactive,inactive,inactive,inactive,inactive,inactive,inactive,inactive
CC/C=C(\C)C=O,inactive,inactive,inactive,inactive,39.9 µM (active),inactive,inactive,inactive
CC(O)(c1ccc(Cl)cc1)c1ccc(Cl)cc1,inactive,inactive,27.3 µM (active),0.113 µM (active),31.7 µM (active),49 µM (active),inactive,7.96 µM (active)
